These results are taken from PubChem BioAssay AID431 (Sanford-Burnham Center for Chemical Genomics, 2006).

Structures are written as SMILES. Out of some 63,000 compounds screened, about 1,100 (1.7%) were called active.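 How the source made its calls: active means compounds whose percent cytotoxicity in the single-dose primary screen, scaled between solvent and toxic-drug controls, exceeds 50; inactive means the rest.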 The full list was thinned out, with actives kept by preference. Results with a measured potency or affinity are listed apart.

A short description of this test: viability loss of HPDE-C7K cells – cell-based, fluorescence, HTS, primary screen (AID 431).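 Further: 0% = DMSO solvent wells and 100% = doxorubicin-treated wells.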 The note with it: HPDE-C7K KRASV12 cells, Alamar Blue viability, 48 h; at 10 µM; stronger effect = higher value. (In general: Alamar Blue is a resazurin reagent that responds to reducing activity.)
For the molecule `COc1ccc(N2CCN(C(=O)c3cn(C)c(=O)c4c3c3ccccc3n4C)CC2)cc1`, the cytotoxicity was 10.6% (inactive).
To `COc1cccc(Oc2cnc(N)nc2-c2ccc(OC)cc2O)c1` belongs 45.2% (inactive); to `Cc1cc(C)c(S(N)(=O)=O)c(C)c1-n1cnnn1`, -18.5% (inactive); to `CC[C@H]1OC(=O)C[C@@H](O)[C@H](C)[C@@H](O[C@@H]2O[C@H](C)C[C@H](N(C)C)[C@H]2O)[C@@H](CC=O)C[C@@H](C)C(=O)C=C[C@]2(C)O[C@H]2[C@@H]1C`, 76.8% (active).
The same measure for `CCOc1ccc(Cc2nn[nH]n2)cc1`: -19.6% (inactive); for `Cc1cc(C)nc(SCc2nnc(SCC(=O)N3CCCc4ccccc43)n2C)n1`: 9.2% (inactive); for `COc1ccc(N2C(=O)C(CC(=O)Nc3ccccc3)N(Cc3ccc4c(c3)OCO4)C2=O)cc1` (centres undefined): -9% (inactive).
Consider `COc1ccc(C(=O)n2cnc(N)n2)cc1`, for which the cytotoxicity was 6.1% (inactive).
To `CCOC(=O)c1[nH]c(C)c(C(=O)N2CCOCC2)c1C` belongs 4.4% (inactive); to `COc1ccccc1Oc1nc2c(c(=O)n(Cc3ccccc3F)c(=O)n2C)n1C`, 18.8% (inactive); to `CCOc1ccc(C(=O)Nc2cccc(-c3nc4cccnc4o3)c2)cc1Cl`, 56% (active).
The same measure for `Cc1nc(Sc2nnnn2C)c2c3c(sc2n1)CCC3`: 68.5% (active).
To `COc1ccc(-n2nnc3c(SCc4ccccc4)ncnc32)cc1` belongs 2.7% (inactive).
`O=c1[nH]c2ccc(Cl)cc2c(-c2ccccc2)c1N1CCOCC1`: the cytotoxicity was 12.4% (inactive).
For the molecule `CCc1nc(Nc2ccncc2)c2oc3ccccc3c2n1`, the cytotoxicity was 64.2% (active).
`CCc1nc(N2CCOCC2)c(C#N)c2c1CCCC2`: the cytotoxicity is -2.9% (inactive).
`N#CC1=C(SCC(=O)NC23CC4CC(CC(C4)C2)C3)NC(=O)C(C#N)C12CCCCC2` (centres undefined): the cytotoxicity was 45.6% (inactive).
To `CCOC(=O)C(NC(=O)c1ccccc1)=C1C=C(C)OC(C)=C1` belongs -13.9% (inactive); to `COc1cc(-c2nnc(COc3ccc4ccccc4c3)o2)cc(OC)c1OC`, 36.9% (inactive); to `COc1ccccc1NC(=O)C1=C(C)NC(SCC(=O)c2ccc(C)cc2)=C(C#N)C1c1ccco1` (centres undefined), 38.3% (inactive).
The same measure for `Cc1nc(NCc2ccco2)c2c3c(sc2n1)CCC3`: 52% (active); for `COC(=O)c1ccc(C)c(NS(=O)(=O)c2ccc(NC(C)=O)cc2)c1`: 4.5% (inactive).
In the case of `CCOc1ccc(S(=O)(=O)Nc2cccnc2)cc1`, the cytotoxicity is 4.6% (inactive).
To `O=C(O)c1ccc(N2CCCCC2)cc1` belongs -1.2% (inactive); to `O=C(CC1SCCNC1=O)Nc1cc(Cl)cc(Cl)c1` (centres undefined), -5.4% (inactive); to `CCSc1sccc1C1C(C#N)=C(N)N(c2cccnc2)C2=C1C(=O)CC(C)(C)C2` (centres undefined), 30.9% (inactive).
To `COc1ccc(-n2c(Cc3cccn3C)nnc2SCC(=O)Nc2ccc(Cl)cc2)cc1` belongs 48.9% (inactive).
Regarding `Fc1ccc2[nH]c3c(N4CCN(c5ccccc5)CC4)ncnc3c2c1`, the cytotoxicity was -3.9% (inactive).
To `O=c1oc2ccc3ccccc3c2cc1-c1nnc(-c2ccccc2)o1` belongs -4.9% (inactive); to `O=C(Nc1cccc(NC(=O)N2CCN(c3ccccc3)CC2)c1)N1CCN(c2ccccc2)CC1`, 61.3% (active); to `O=C(Cc1cc(=O)[nH]c(=O)[nH]1)N1CCN(C(=O)c2ccco2)CC1`, 7.1% (inactive).
To `COC(=O)c1ccc(C(=O)OC)c(NS(C)(=O)=O)c1` belongs -2.8% (inactive); to `CCCOc1ccc2nc(NC(=O)OC)[nH]c2c1`, 61.1% (active); to `COc1ccc(C2CCCN2C(=O)Nc2ccc(F)cc2)cc1OC` (centres undefined), -15.2% (inactive).
To `Cc1nc2c(C(=O)O)cnn2c(C)c1Cc1ccccc1F` belongs -2.2% (inactive).
With `CCOC(=O)Cc1csc(NC(=O)c2c(-c3c(F)cccc3Cl)noc2C)n1`, the cytotoxicity was -8.5% (inactive).
To `COc1ccc(C(=O)N2CCc3cc(OC)c(OC)cc3C2)cc1OC` belongs -3.5% (inactive).
Turning to `COc1ccc(NC(=O)C2CCN(S(=O)(=O)c3ccc(C)cc3)CC2)cc1OC`, the cytotoxicity was -26.5% (inactive).
To `COc1ccccc1-c1noc(-c2ccccc2C(=O)N2CCOCC2)n1` belongs -11.4% (inactive).
The same measure for `COC(=O)C1(CCSC)NC(c2ccccc2OC)C2C(=O)N(C)C(=O)C21` (centres undefined): 8% (inactive); for `CCOC(=O)N1CCN(c2c(N3CC=C(c4ccccc4)CC3)c(=O)c2=O)CC1`: -2.9% (inactive).
To `CC1Cn2c(nnc2-c2ccc(F)cc2)S1` (centres undefined) belongs 11.1% (inactive).
Regarding `O=C(Nc1ccccc1C(F)(F)F)N1CCN(c2ccc3nnc(-c4ccc(F)cc4)n3n2)CC1`, the cytotoxicity is 1.9% (inactive).
The same measure for `Cn1c(C(=O)N2CCN(c3ncccn3)CC2)cc2c(=O)n(C)c3ccccc3c21`: 17.4% (inactive); for `COc1nc(-c2ccccc2)cc(C(F)(F)F)n1`: -0.7% (inactive).
To `COc1ccc2[nH]c3c(N4CCN(Cc5ccc6c(c5)OCO6)CC4)ncnc3c2c1` belongs 53.7% (active); to `COCCn1c(N)c(C(=O)NCc2cccs2)c2nc3ccccc3nc21`, 9.2% (inactive).
To `CCOC(=O)c1cc(-c2ccco2)nc2c1c(C)nn2-c1ccccc1` belongs -7.1% (inactive); to `Cc1nc(-c2ccccc2)cc(=O)[nH]1`, 6.9% (inactive); to `Cc1cc(=O)n2[nH]c(C)c(-c3ccccc3)c2n1`, -7% (inactive).
In the case of `CC(C)c1nc(SCc2ccccn2)c2c(=O)n(C)c(=O)n(C)c2n1`, the cytotoxicity was 1.9% (inactive).
To `COc1ccc(OCCCC(=O)Nc2ccc3c(c2)OCCO3)cc1` belongs 12.2% (inactive); to `Cc1c(Cl)cccc1NC(=O)CSCc1cc(=O)[nH][nH]1`, -8.5% (inactive); to `CCc1[nH]nc2c1C(c1cccnc1)C(C#N)=C(N)O2` (centres undefined), 5.8% (inactive).
The same measure for `CCSc1nnc(NC(=O)CSc2nnc(Cc3cccn3C)n2-c2ccc(C)cc2)s1`: 50.6% (active).
To `CC(=O)c1c(C)[nH]c(C(=O)N2CCCCCC2)c1C` belongs -5.8% (inactive).
Turning to `Cc1cccc(-n2c(Cc3cc(=O)[nH]c(=O)[nH]3)nnc2SCC(=O)NCc2ccco2)c1`, the cytotoxicity is -4.5% (inactive).
To `C#CCSC1=C(C#N)C(c2cccs2)C(C(=O)OCC)=C(C)N1` (centres undefined) belongs 53.6% (active); to `CCc1nnc(NC(=O)c2c(O)c3cccc4c3n(c2=O)CC4)s1`, 50% (active).
The same measure for `COc1ccc(NC(=O)CNCCC2=CCCCC2)cc1`: -7.1% (inactive); for `Cc1ccc(Nc2cccccc2=O)cc1`: -1.6% (inactive); for `COc1cc2ccccc2cc1C(=O)Nc1ccc(N2CCN(C)CC2)cc1`: 65.5% (active).
As to `CCCS(=O)(=O)N1CCCC(C(=O)NCCc2ccc(Cl)cc2)C1` (centres undefined), the cytotoxicity is -3.4% (inactive).
The same measure for `Cc1cccc2cc(C#N)c(SCC(=O)N3CC(=O)Nc4ccccc43)nc12`: 65% (active); for `Cc1cccc(Cn2cnc3c(nnn3Cc3ccc(Cl)cc3)c2=O)c1`: -2.1% (inactive); for `O=C(Cn1nnc(-c2cc(Cl)ccc2-n2cnnn2)n1)N1CCCc2ccccc21`: -0.5% (inactive).
To `COc1cc(OC)cc(C(=O)NCc2n[nH]c(=S)n2-c2ccccc2)c1` belongs -3.1% (inactive).
The same measure for `CCSC1=C(C#N)C(c2cccs2)C(C(=O)OC)=C(C)N1` (centres undefined): 15.4% (inactive); for `CCC1CCCCN1CCNC(=O)C1CCN(S(=O)(=O)c2c(C)noc2C)CC1` (centres undefined): -6.9% (inactive).
On to `Cc1[nH]nc(-c2ccc(O)cc2O)c1-c1ccc(Cl)cc1`, for which the cytotoxicity was 53.9% (active).
Regarding `COc1ccc(-c2cc(C(=O)NCC(C)C)no2)cc1`, the cytotoxicity is -0.6% (inactive).
To `CC(C)Cc1nc(N2CCN(C(=O)C(C)C)CC2)c(C#N)c2c1CCC2` belongs -14.5% (inactive).
In the case of `COc1ccc(OC)c(Nc2nc(-c3sc(C)nc3C)cs2)c1`, the cytotoxicity is 26.2% (inactive).
To `CCOc1cccc(C(=O)Nc2cccc(-c3nnc(-c4ccccc4)o3)c2)c1` belongs -9.8% (inactive); to `CC(=O)c1c(C)[nH]c(C)c1C(C)=O`, -3.5% (inactive); to `Cn1c(NCCCN2CCOCC2)nc2c1c(=O)n(Cc1ccc(Cl)cc1Cl)c(=O)n2C`, 50.6% (active).
To `COc1ccc(NC(=O)CSc2nnc(-c3ccccc3C)n2N)cc1OC` belongs -2.1% (inactive); to `O=C1CCCc2c1[nH]c1ccccc21`, -0.9% (inactive).
The same measure for `CCOC(=O)Cn1c(-c2nonc2NC(=O)c2ccccc2F)nc2ccccc21`: 41% (inactive); for `COc1ccc(Nc2nc(OC)nc(N3CCN(c4ccc(OC)cc4)CC3)n2)cc1`: 8.4% (inactive); for `Cc1ccc(C2CC(=O)NC(SCC(=O)OCc3ccccc3)=C2C#N)o1` (centres undefined): 55.7% (active).
For `CCc1nnc(NC(=O)c2ccc(COc3ccc(C)cc3)o2)s1`, the cytotoxicity was -2.5% (inactive).
The same measure for `CCOc1ccc(-c2c(C#N)c(N)nc3c2c(=O)n(C)c(=O)n3C)cc1OC`: -3.8% (inactive); for `Cc1ccc(NC(=O)c2oc3ccccc3c2NC(=O)c2ccc3c(c2)OCO3)cc1`: -7.7% (inactive); for `CNc1sc(C(=O)c2cccs2)c(N)c1-c1nc2ccccc2s1`: 33.2% (inactive).
The same measure for `COc1cccc(C2=NOC(C(=O)NCc3ccc(F)cc3)C2)c1` (centres undefined): 49.7% (inactive).
The same measure for `COc1ccc(-c2cc(C(F)(F)F)nc(SCCC(=O)NCc3ccco3)n2)cc1`: -8.8% (inactive).
Consider `CCCn1c(SCCN2C(=O)c3ccccc3C2=O)n[nH]c1=O`, for which the cytotoxicity was 2.1% (inactive).
To `COCCn1c(=N)c(C(=O)NCCc2ccccc2)cc2c(=O)n3cccc(C)c3nc21` belongs -1.7% (inactive); to `O=C(c1cc(Cl)ccc1Cl)N1CCN(c2ccccn2)CC1`, 1.5% (inactive).
`COc1cc(Cl)c(S(=O)(=O)n2cnc(C)c2)cc1Cl`: the cytotoxicity is 4.1% (inactive).
To `Cc1cccn2c(=O)c(/C=N/O)c(N3CCCCC3)nc12` belongs 3.4% (inactive); to `COC(=O)c1cn(CC(=O)N2CCCCCC2)c2ccccc12`, 3.6% (inactive); to `O=C(c1ccc(Cn2cc(Cl)cn2)o1)N1CCN(Cc2ccc3c(c2)OCO3)CC1`, 12% (inactive).
